This passage reports Potency results from PubChem BioAssay (Tox21).

Records with an inconclusive call do not appear. Where a call stands in place of a potency, no number is given. Activity calls are given as the source filed them. Calls come from the whole dose curve; as a rule, active = well fitted activation curve with a large enough effect in the repeat runs; inconclusive = weak or mixed curves, or effect the other way; inactive = no such curve, though single readings can be large or run the other way.
Potency is the fitted concentration of half-maximal effect.

The assay is described as follows: qHTS assay to identify small molecule agonists of the estrogen related receptor signaling pathway with the pleiotropic PPARgamma coactivator (PGC) from Tox21 10K library (AID 1224842). Note: nearly all actives have a fitted effect of over 15% in size. To be noted: PGC/ERR reporter cell line, luciferase ONE-Glo, 18 h; series mostly up to 92.4 µM. An excerpt:
National Center for Advancing Translational Sciences [NCATS] NIH Chemical Genomics Center [NCGC] U.S. Environmental Protection Agency [EPA] National Institutes of Environmental Health Sciences [NIEHS] National Toxicology Program [NTP] Assay overview: Estrogen related receptors (ERRs), the first orphan nuclear receptors discovered, play an important role in the control of cellular energy metabolism. ERRs are required for high-energy production in response to the environmental challenges. The pleiotropic PPARgamma coactivator (PGC) is a major partner of ERR and a key regulator in energy homeostasis. Together they have been implicated in the etiology of metabolic disorders such as Type 2 diabetes and metabolic syndrome. ERR-alpha was also identified as an adverse marker for breast cancer progression; ERR-alpha-positive tumors have a poor prognosis. To screen and to identify environmental compounds that perturb the PGC/ERR signaling pathways could provide valuable information for potential therapeutic or preventive measures in the treatment of metabolic disease. For identifying PGC/ERR agonists, PGC/ERR cell line (provided by NTP) has been used to screen Tox21 10K library.
Assay Protocol Summary: The PGC/ERR cells were dispensed at 2,000 cells/5 ul/well in 1536-well white plates using a Multidrop dispenser. After the assay plates were incubated at a 37 C/5% CO2 incubator for 6 hours, 23 nL of compounds dissolved in DMSO, positive and negative controls or DMSO only was transferred to the assay plate by a pin tool. The plates were incubated at 37 C for 18 hours. 4 ul/well of One-Glo reagent was added into the assay plates using a Flying Reagent Dispenser. After 30-minute incubation at room temperature, the luminescence intensity in the plates was measured using a ViewLux plate reader.
On the technique in general: Quantitative high-throughput screening tests each substance at several concentrations.
As to `O=C(c1ccccc1)c1cc(Cl)ccc1O`, the Potency result was “inactive”.
On to `ClC/C=C\CCl`, for which the Potency result is “inactive”.
In the case of `CCCCCCCCCCc1ccccc1` it was “inactive”; in that of `COC(=O)[C@]1(C)CCC[C@@]2(C)[C@H]1CC=C1C=C(C(C)C)CC[C@@H]12`, “inactive”.
As to `CN1CCN(C2Cc3ccccc3Sc3ccc(Cl)cc32)CC1` (stereo not given), the Potency result was “inactive”.
For the compound `Clc1ccc(C(Cn2ccnc2)OCc2c(Cl)cccc2Cl)c(Cl)c1` (stereo not given), the Potency entry is “inactive”.
For the compound `Cc1cccc(N(C)C)c1`, the Potency entry was “inactive”.
In the case of `COC(=O)C1=C(C)NC(C)=C(C(=O)OCCCN2CCC(c3ccccc3)(c3ccccc3)CC2)C1c1cccc([N+](=O)[O-])c1` (stereo not given), the Potency entry was “inactive”.
In the case of `O=S(=O)(O)CCCN1CCOCC1` it was “inactive”; in that of `CCCCCCC(C)OC(=O)COc1nc(F)c(Cl)c(N)c1Cl` (stereo not given), “inactive”; in that of `CC(=O)OC1CCCCC1`, “inactive”.
In the case of `Cc1cncc(C)c1` it was “inactive”; in that of `Cc1ccc(O)cn1`, “inactive”; in that of `COc1cccc(CCc2ccccc2OCC(CN(C)C)OC(=O)CCC(=O)O)c1` (stereo not given), “inactive”.
In the case of `Cc1cc(Nc2ccc(O)cc2)ccc1N` it was “inactive”; in that of `Brc1ccccc1-c1ccccc1`, “inactive”.
Regarding `CC1(C)COCN1`, the Potency entry is “inactive”.
Turning to `NC(=O)c1ccccc1N`, the Potency result was “inactive”.
As for `NC(=O)c1nc(-c2cccc(-c3cc(F)ccc3OCC(F)(F)C(F)(F)F)c2)n[nH]1`, the Potency entry is “inactive”.
In the case of `C=C(c1ccc(C(=O)O)cc1)c1cc2c(cc1C)C(C)(C)CCC2(C)C` it was “inactive”; in that of `CCN=c1cc2oc3cc(NCC)c(C)cc3c(-c3ccccc3C(=O)OCC)c-2cc1C`, “inactive”; in that of `C=C[C@](C)(O)CC[C@@H]1[C@@]2(C)CCCC(C)(C)[C@@H]2CC[C@@]1(C)O`, “inactive”.
On to `CCCCOC(=O)C(C)CC` (stereo not given), for which the Potency entry is “inactive”.
In the case of `CNCC[C@H](Oc1cccc2ccccc12)c1cccs1` it was “inactive”; in that of `CC(C)(c1cc(Br)c(O)c(Br)c1)c1cc(Br)c(O)c(Br)c1`, “inactive”; in that of `COc1cc(C(=O)NS(=O)(=O)c2ccccc2C)ccc1Cc1cn(C)c2ccc(NC(=O)OC3CCCC3)cc12`, “inactive”.
Take `C/C=C/C(=O)C1=C(C)CCCC1(C)C`: the Potency entry was “inactive”.
In the case of `COc1nccnc1CC(C)C` it was “inactive”; in that of `S=P(N1CC1)(N1CC1)N1CC1`, “inactive”.
With `CCCCCCOc1ccc(O)cc1`, the Potency was 13.7 µM (active).
In the case of `Cc1nc(Nc2ncc(C(=O)Nc3c(C)cccc3Cl)s2)cc(N2CCN(CCO)CC2)n1` it was 0.0944 µM (active); in that of `CCCCCCCCCCCCN(CCO)CCO`, “inactive”.
As to `COc1cc(C=C2CCC/C(=C\c3ccc(O)c(OC)c3)C2=O)ccc1O`, the Potency entry is “inactive”.
On to `Cc1oc(-c2ccccc2)nc1CCOc1ccc(C[C@H](Nc2ccccc2C(=O)c2ccccc2)C(=O)O)cc1`, for which the Potency entry was “inactive”.
As to `CC1CCCCN1CCCOC(=O)c1ccc(OC2CCCCC2)cc1` (stereo not given), the Potency result was “inactive”.
Take `CCC(C)(C)c1cc(O)c(C(C)(C)CC)cc1O`: the Potency result is “inactive”.
In the case of `C=C1C(C)(C)[C@@]2(Cl)C(Cl)[C@]1(Cl)C(Cl)(Cl)C2(Cl)Cl` (stereo not given in full), the Potency result was “inactive”.
Consider `CCOC(=O)CC(C)O` (stereo not given), for which the Potency result was “inactive”.
In the case of `Cn1cccc1` it was “inactive”; in that of `CO[Si](CCC1CCC2OC2C1)(OC)OC` (stereo not given), “inactive”.
